This passage reports AC50 and outcome results from PubChem BioAssay (EPA / NIEHS).

In general, AC50 refers to the concentration giving half of the maximal activity seen.

Inconclusive results are not listed. Activity calls are given as the source filed them. How the source made its calls, unless noted: active means hit-call score of the fitted dose curve at least 0.9, where 1 is the maximum; inactive means score below 0.9.

Read-out in assay [1]: Monokine induced gamma interferon (MIG), CXCL9 (gene 4283)
The assay can be described thus: BSK_3C_MIG: BioMAP Diversity Plus: 3C Assay for Monokine induced gamma interferon (MIG) Biomarker Activity (AID 2283021).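 On AC50: MIG protein level measured by immunoassay in the treated endothelial cultures.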 The following applies: primary human endothelial cells (HUVEC); actives raise or lower the signal. In outline: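 After 24 h of treatment, human umbilical vein endothelial cultures (3C system) had their MIG biomarker level determined by ELISA, with DMSO serving as negative control.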

Assay [2] concerns the target human Vitamin D Receptor (VDR), VDR (gene 7421) (UniProt P11473). The assay can be described thus: ATG_VDR_TRANS: Attagene TRANS-FACTORIAL HepG2 Assay for human Vitamin D Receptor (VDR) (AID 2283022; active means hit-call score of the fitted dose curve at least 0.9, where 1 is the maximum). Put shortly: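 Fluorescence of labelled reporter cDNA fragments, resolved by capillary electrophoresis, gives mRNA induction after 24 h treatment of HepG2 cells carrying transfected Gal4-fusion reporter units. Activity is fitted in the positive direction with DMSO as baseline.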

Assay [3] in a line: BSK_3C_SRB: Viability Assessment in the BioMAP Diversity Plus: 3C Assay (AID 2283023).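 Further: fitted both ways against DMSO so a hit may be signal rise or drop.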 To be noted: primary human endothelial cells (HUVEC). Put shortly: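 Cells were dosed with chemical, cultured 24 h, fixed with 10% TCA, stained with 0.1% SRB and read at 560 nm. Human umbilical vein endothelium was used; DMSO served as negative control and baseline.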
Read-out in assay [4]: Matrix Metallopeptidase 1 (MMP1), MMP1 (gene 4312)
The assay can be described thus: BSK_BE3C_MMP1: BioMAP Diversity Plus: BE3C Assay for Matrix Metallopeptidase 1 (MMP1) Biomarker Activity (AID 2283024). The following applies: primary human bronchial epithelial cells; actives raise or lower the signal. In outline:
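Dose cells, wait 24 h, run MMP1 ELISA; cells are human bronchial epithelial primaries. Both increases and decreases relative to DMSO counted.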

The nature of assay [5]: BSK_3C_Vis: BioMAP Diversity Plus: 3C Assay for Morphology Visualization (AID 2283025).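 Further: fitted both ways so gain or loss versus DMSO counts.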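 On AC50: light microscopy image of cell morphology used as background control.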 To be noted: primary human endothelial cells (HUVEC). In outline:
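Endothelial cells from human umbilical vein were treated with test chemicals for 24 h and inspected by light microscopy for changes in cell conformation.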

Read-out in assay [6]: Pselectin, SELP (gene 6403)
The assay can be described thus: BSK_4H_Pselectin: BioMAP Diversity Plus: 4H Assay for Pselectin Biomarker Activity (AID 2283026). To be noted: primary human endothelial cells (HUVEC); actives raise or lower the signal. In outline:
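Human vascular endothelium from umbilical vein; P-selectin measured by ELISA at 24 h post-dose, with cytotoxicity checked by sulforhodamine B total-protein staining in parallel cultures (0.1% SRB after 10% TCA fixation, read at 560 nm).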

The nature of assay [7]: BSK_4H_SRB: Viability Assessment in the BioMAP Diversity Plus: 4H Assay (AID 2283027).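 Further: cells exposed to compound for 24 h before staining.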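 On AC50: curves fitted both ways versus DMSO so AC50 may be loss or gain.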 To be noted: primary human endothelial cells (HUVEC). Put shortly: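 Human umbilical vein endothelial cells, 24 h after chemical dosing; total protein measured by 0.1% sulforhodamine B staining after 10% TCA fixation, read at 560 nm. Bidirectional fitting against DMSO.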
Assay [8] in a line: BSK_BE3C_SRB: Viability Assessment in the BioMAP Diversity Plus: BE3C Assay (AID 2283028).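 On AC50: fitted both ways so AC50 may mark signal gain or loss versus DMSO.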 The following applies: primary human bronchial epithelial cells. In outline: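 Overt cytotoxicity was assessed as total protein in confluent human primary bronchial epithelial cultures 24 h after chemical addition, using 0.1% sulforhodamine B staining read at 560 nm.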
Read-out in assay [9]: Thrombomodulin, THBD (gene 7056)
The assay can be described thus: BSK_3C_Thrombomodulin: BioMAP Diversity Plus: 3C Assay for Thrombomodulin Biomarker Activity (AID 2283029). To be noted: primary human endothelial cells (HUVEC); actives raise or lower the signal. Put shortly:
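Thrombomodulin ELISA, human primary HUVEC, 24 h post-dose; data fitted in both directions relative to DMSO.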

Read-out in assay [10]: Urokinase-type plasminogen activator receptor (uPAR), PLAUR (gene 5329)
In words: BSK_4H_uPAR: BioMAP Diversity Plus: 4H Assay for Urokinase-type plasminogen activator receptor (uPAR) Biomarker Activity (AID 2283030). The following applies: primary human endothelial cells (HUVEC); actives raise or lower the signal. Put shortly:
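Chemicals are dosed onto human vascular endothelial primary cells (umbilical vein). After 24 h, uPAR is read by ELISA. Gain or loss of signal is fitted relative to DMSO.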

human Vitamin D Receptor (VDR), VDR (gene 7421), sequence (P11473 whole entry, looked up, the tested form may be a part): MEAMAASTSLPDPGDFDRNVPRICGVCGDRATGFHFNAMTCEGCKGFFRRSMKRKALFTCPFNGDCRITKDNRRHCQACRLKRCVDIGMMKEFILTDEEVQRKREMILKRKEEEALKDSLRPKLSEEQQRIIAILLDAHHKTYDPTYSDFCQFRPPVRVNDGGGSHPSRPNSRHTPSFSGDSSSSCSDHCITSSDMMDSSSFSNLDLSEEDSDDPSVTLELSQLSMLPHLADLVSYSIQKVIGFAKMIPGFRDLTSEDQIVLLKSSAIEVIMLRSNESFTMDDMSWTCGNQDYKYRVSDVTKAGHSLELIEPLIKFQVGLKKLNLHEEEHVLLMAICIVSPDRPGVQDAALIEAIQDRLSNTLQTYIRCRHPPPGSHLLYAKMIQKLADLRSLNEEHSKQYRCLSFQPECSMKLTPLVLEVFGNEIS

For `COc1cc(-c2nc(NC(=O)c3cc4cc(C)cc(C)c4n3CC(=O)O)sc2CCC2CCCCC2)c(OC)cc1Cl`, the AC50 in assay [1] is 5.26 µM (active); in assay [3] it was 2.92 µM (active); in assay [4] it was 4.37 µM (active); in assay [5] it was 4.08 µM (active); in assay [6], 3.63 µM (active); in assay [7], 4.62 µM (active). Moreover, the half-maximal activity concentration (AC50) was 3.12 µM (active) in assay [8] and 23.6 µM (active) in assay [9]. Moreover, in assay [2], the compound was classed as inactive.

Regarding `CC1=C(/C=C/C(C)=C/C=C/C(C)=C/CO)C(C)(C)CCC1`, the result in assay [1], in [2], in assay [3], in [4], in assay [5] and in assay [6] was inactive. For the same compound, the outcome in [7], in assay [8] and in assay [9] was inactive.

Take `CCc1c(C(=O)NN2CCCCC2)nn(-c2ccc(Cl)cc2Cl)c1-c1ccc(Br)cc1`: the outcome in assay [1], in assay [2], in assay [4], in assay [8] and in assay [9] was inactive. In addition, the half-maximal activity concentration (AC50) is 9.03 µM (active) in assay [3], 13.2 µM (active) in [5], 2.66 µM (active) in assay [6] and 6.66 µM (active) in [7].

With `CCCCN(CCCC)CCCC`, the outcome in assay [1], in assay [2], in [3], in assay [4], in assay [5] and in assay [6] was inactive. Also, the result in assay [7], in assay [8] and in assay [9] was inactive.

Take `CN1CCCC1=O`: the result in assay [1], in assay [2], in [3], in [4], in [5] and in assay [6] was inactive. Further, the result in assay [7], in [8] and in assay [9] was inactive.

Consider `Nc1ccccc1N`, for which the result in assay [1], in [2], in assay [3], in assay [4], in assay [5] and in assay [6] was inactive. The result in [7], in [8] and in assay [9] was inactive.

Regarding `CCCCC(CC)COC(=O)CC(C(=O)OCC(CC)CCCC)S(=O)(=O)O` (stereo not given), the AC50 in assay [1] is 38 µM (active); in assay [3] it was 31.2 µM (active); in assay [4], 10.2 µM (active); in [5], 37.5 µM (active); in [6], 32.2 µM (active); in assay [7] it was 38 µM (active). Also, the half-maximal activity concentration (AC50) in assay [8] is 6.46 µM (active). In addition, the result in assay [2] and in assay [9] was inactive.

For `CC1(C)NC(=O)NC1=O`, the outcome in assay [1], in assay [2], in assay [3], in [4], in [5] and in assay [6] was inactive. In addition, the outcome in [7], in assay [8] and in [9] was inactive.

On to `CC(CO)OC(C)CO` (stereo not given) (tested in a mixture with another compound), for which the outcome in assay [1], in assay [2], in [3], in [4], in assay [5] and in assay [6] was inactive. Moreover, the outcome in [7], in assay [8], in assay [9] and in assay [10] was inactive.

`Cc1cccc(C)c1O`: the outcome in assay [1], in assay [2], in assay [3], in assay [4], in assay [5] and in assay [6] was inactive. The outcome in assay [7], in assay [8], in assay [9] and in assay [10] was inactive.

As for `COc1cc(C=O)ccc1O`, the result in assay [1], in assay [3], in assay [4], in assay [5], in assay [6] and in assay [7] was inactive. Besides, the outcome in [8] and in assay [9] was inactive.

Turning to `CCCCOC(=O)CCCCCCCCC(=O)OCCCC`, the result in [1], in [3], in assay [4], in assay [5], in assay [6] and in [7] was inactive. In addition, the result in assay [8] and in [9] was inactive.

`CNC(=O)[C@H]1O[C@@H](n2cnc3c(NCc4cc(Cl)ccc4OCc4cc(C)no4)ncnc32)[C@H](O)[C@@H]1N`: the result in assay [1], in assay [2], in assay [3], in assay [4], in assay [5] and in assay [6] was inactive. Also, the result in assay [7], in assay [8], in [9] and in assay [10] was inactive.

For `O=C(O)CCCCC(=O)O`, the outcome in assay [1], in assay [3], in [4], in [5], in [6] and in assay [7] was inactive. The result in assay [8] and in [9] was inactive.

With `CCCCCCOCCO`, the outcome in [1], in assay [2], in assay [3], in assay [4], in assay [5] and in assay [6] was inactive. Further, the outcome in [7], in [8], in assay [9] and in assay [10] was inactive.

`CN1CCN(Cc2cc(-c3ccc4[nH]c(=O)oc4c3)co2)[C@@H](c2ccc(F)cc2)C1`: the result in assay [1], in assay [2], in assay [4], in assay [7], in assay [8] and in assay [9] was inactive. The AC50 in assay [3] is 28.2 µM (active); in [6], 17.6 µM (active); in assay [10] it was 11.3 µM (active).

For the compound `COc1ccc(C)cc1N`, the result in [1], in assay [2], in assay [3], in assay [4], in assay [5] and in assay [6] was inactive. The outcome in [7], in assay [8], in assay [9] and in assay [10] was inactive.

For `O=[N+]([O-])C(CO)(CO)CO`, the outcome in assay [1], in assay [2], in assay [3], in [4], in assay [5] and in assay [6] was inactive. Further, the result in [7], in assay [8], in assay [9] and in assay [10] was inactive.

On to `C=CCOC(=O)c1ccccc1C(=O)OCC=C`, for which the outcome in assay [1], in assay [3], in assay [4], in assay [5], in assay [6] and in assay [7] was inactive. The outcome in assay [8] and in assay [9] was inactive.

On to `NC(=O)Cn1c(=O)cc(CCN2CCN(c3nccc4sccc34)CC2)c2ccc(F)cc21`, for which the outcome in assay [1], in [2], in assay [4], in assay [5], in assay [8] and in assay [9] was inactive. In addition, the results for the AC50 in [6], in assay [7] and in [10] were 3.25 µM (active), 3.97 µM (active) and 0.496 µM (active), respectively.

Consider `C=CCc1ccc(O)c(OC)c1`, for which the result in assay [1], in assay [3], in [4], in [5], in assay [6] and in assay [7] was inactive. In addition, the outcome in assay [8] and in assay [9] was inactive.

Turning to `CCCCCCCCCCO`, the result in assay [1], in assay [2], in assay [3], in assay [4], in assay [5] and in assay [6] was inactive. Further, the outcome in assay [7], in assay [8], in assay [9] and in [10] was inactive.
